Measured values reported in PubChem BioAssay AID720626 (Broad Institute, 2013).
Records with an inconclusive call do not appear. Active and inactive are the calls of the source.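 How the source made its calls: active means all three exposure times show falling viability signal with fitted midpoint dose at most twice top tested dose; inconclusive means calls differ across the three exposure times; inactive means all three exposure times inactive.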

Test: viability loss in SR immunoblastic lymphoma – cell-based, Alamar Blue fluorescence, several timepoints, dry powder, mechanism study for HRAS target identification, late-stage follow-up (AID 720626)
Details: SR lymphoma cells viability, 48 h; series mostly up to 35 µM

| Compound | outcome |
| --- | --- |
| CCC(=O)N(c1ccc(OC)c(Cl)c1)C(C(=O)NCCc1ccccc1)c1cccs1 (configuration not stated) | inactive |
| Cc1onc(C(=O)N2CCN(C(c3ccncc3)c3ccncc3)CC2)c1[N+](=O)[O-] | inactive |
